High-throughput results: PubChem BioAssay, Broad Institute
Most compounds without a hit are left out; they make up all but 6.7% or so of the library.
T cruzi growth-1 – inhibitors of T. cruzi proliferation. T. cruzi beta-gal in NIH3T3, GalScreen luminescence, 90 h. inhibition, % at 8.34 µM. 77,000 compounds, 5.9% hits. AID 624255;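 active means mean inhibition above about 93%, with at least 55% of replicates each passing it, limit read from the data, passing the limit was not always enough; inconclusive means only one of those two conditions holds; inactive means neither condition holds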
C diff HTS – C. difficile growth inhibition; Clostridium difficile clinical isolate growth, OD600, 24 h; active compounds read low; growth activity, negative = inhibition, % at 16 µg/mL (by protocol); 86,000 compounds, 0.25% hits; AID 1259249;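 active means mean growth activity at or below -80% and every replicate also at or below -80%; inconclusive means mean at or below -80% but some replicate above -80%; inactive means mean growth activity above -80%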
Pf Dd2 inh – P. falciparum Dd2 growth inhibition. 94,000 compounds, 2.3% hits. SYBR Green, 72 h; active compounds read low. AID 1159554. activity change, % at 10 µM; in the data active means activity change below about -80%; inconclusive means no clear call, values can overlap the other calls
T cruzi growth-2 – Trypanosoma cruzi proliferation inhibition | 5,600 compounds, 72% hits | T. cruzi beta-gal in NIH3T3, GalScreen luminescence, 90 h | shares compounds with T cruzi growth-1 | inhibition, % at 8.35 µM;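 active means mean replicate inhibition above about 95% and at least 55% of replicates individually reaching it, limit read from the data; inconclusive means only one of the two criteria is met; inactive means neither criterion is met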
T cruzi growth-3 – inhibitors of T. cruzi proliferation; AID 651740; T. cruzi beta-gal in NIH3T3, GalScreen luminescence, 90 h; shares compounds with T cruzi growth-1; 5,600 compounds, 21% hits; inhibition, % at 2.09 µM;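 active means mean inhibition above about 95%, with at least 55% of replicates also reaching it, limit read from the data; inconclusive means meets just one of the two conditions; inactive means meets neither condition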
3T3 cytotox – kills mouse NIH/3T3 fibroblasts; NIH/3T3 viability, CellTiter-Glo ATP luminescence, 90 h; 5,600 compounds, 14% hits; cytotoxicity (signal decrease), % at 8.35 µM; shares compounds with T cruzi growth-1;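 active means mean signal decrease across replicates above about 35% based on untreated-well scatter, with enough replicates individually passing, limit read from the data; inconclusive means no rule stated though some were filed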
3T3 cytotox 2 – NIH/3T3 (mouse) viability loss | shares compounds with T cruzi growth-1 | NIH/3T3 viability, CellTiter-Glo ATP luminescence, 90 h | inhibition, % at 24.9 µM | 5,600 compounds, 56% hits;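 active means mean loss of cell viability signal at or above a set limit, and enough replicates individually reaching it; inconclusive means meets only the mean limit or only the replicate share; inactive means meets neither condition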
Hits are given with their value; . = inactive; ? = inconclusive; / = not tested or not shown; + = active, no number.

SMILES | T cruzi growth-1 | C diff HTS | Pf Dd2 inh | T cruzi growth-2 | T cruzi growth-3 | 3T3 cytotox | 3T3 cytotox 2
O=C(C[C@H]1CC[C@@H]2[C@H](COC[C@@H](O)CN2S(=O)(=O)c2ccccc2)O1)Nc1ccc(-c2ccccc2)cc1 | . | / | . | / | / | / | /
CO[C@@H]1CN(C)C(=O)c2ccc(NC(=O)C3CCOCC3)cc2OC[C@@H](C)N(S(=O)(=O)c2ccc(C)cc2)C[C@H]1C | . | . | . | / | / | / | /
C/C=C/c1ccc2c(c1)O[C@@H](CN(C)Cc1cncnc1)[C@@H](C)CN([C@H](C)CO)S2(=O)=O | / | . | . | / | / | / | /
Cc1ccc(S(=O)(=O)N(C)C[C@@H]2Oc3ncc(C#Cc4cccc(F)c4)cc3C(=O)N([C@H](C)CO)C[C@@H]2C)cc1 | 121.2 | . | . | 98.6 | . | ? | 51.8
O=C(C[C@H]1CC[C@H](NC(=O)Nc2cc(F)ccc2F)[C@H](CO)O1)NCc1ccncn1 | . | . | . | / | / | / | /
CCCNC(=O)N1[C@@H]2c3ccc(-c4ccccc4OC)c(=O)n3C[C@H]1[C@H](CO)[C@H]2C(=O)NCC | 107 | . | / | . | . | . | .
CC(C)[C@H](C)NC(=O)N(C)C[C@H]1OCc2ccccc2-c2c(n(C)c3ccccc23)C(=O)N([C@H](C)CO)C[C@H]1C | . | / | . | / | / | / | /
O=C(C[C@@H]1C[C@H]2c3cc(NC(=O)NC4CCCC4)ccc3O[C@H]2[C@@H](CO)O1)NCc1ccc(-c2ccccc2)cc1 | . | . | . | / | / | / | /
COc1ccccc1-c1ccc2c(c1)O[C@H](CN(C)S(=O)(=O)c1ccc(C)cc1)[C@H](C)CN([C@H](C)CO)S2(=O)=O | 120 | . | . | 100 | ? | . | 53
O=C(C[C@@H]1CC[C@@H]2[C@H](COC[C@@H](O)CN2C(=O)c2ccccc2F)O1)NCc1ccccc1 | . | / | . | / | / | / | /
CN(C)c1ccc2c(c1)[C@H]1C[C@H](CC(=O)NCc3ccc4c(c3)OCO4)O[C@H](CO)[C@H]1O2 | . | / | . | / | / | / | /
CN(C)c1ccc2c(c1)[C@@H]1C[C@@H](CC(=O)NCc3ccc4c(c3)OCO4)O[C@@H](CO)[C@@H]1O2 | 121 | / | . | 106 | . | . | .
COc1ccccc1C#Cc1ccc([C@@H]2[C@H]3CN(C(=O)C4CC4)CCCCN3[C@H]2CO)cc1 | 103 | . | . | 109 | . | ? | 102
CC(C)NC(=O)Nc1ccc2c(c1)C(=O)N([C@H](C)CO)C[C@H](C)[C@@H](CN(C)C(=O)Nc1ccc(C(F)(F)F)cc1)OCCCC[C@@H](C)O2 | . | . | . | / | / | / | /
COc1ccc(S(=O)(=O)Nc2ccc3c(c2)C(=O)N([C@@H](C)CO)C[C@H](C)[C@H](CN(C)Cc2ccc(C(=O)Nc4ccccc4N)cc2)O3)cc1 | . | . | . | / | / | / | /
COc1ccc(NC(=O)N(C)C[C@@H]2Oc3c(NC(=O)c4cnccn4)cccc3C(=O)N([C@@H](C)CO)C[C@H]2C)cc1 | . | . | . | / | / | / | /
O=C(NC[C@@H]1[C@H](c2ccccc2)[C@H](CO)N1CC1CC1)c1cccnc1 | . | . | . | / | / | / | /
O=C(Nc1ccccc1)N1CCCCN2[C@H](CO)[C@H](c3ccc(-c4ccccc4F)cc3)[C@@H]2C1 | 100.9 | . | . | 111.0 | . | . | .
O=C(C1CCOCC1)N1CC[C@@H]2[C@H](CO)Nc3ccc(-c4ccc(F)cc4)cc3[C@@H]21 | ? | . | . | 110 | . | . | .
COc1ccccc1-c1ccc([C@@H]2[C@@H](C#N)N(C(=O)C3CCCC3)[C@@H]2CO)cc1 | / | . | . | / | / | / | /
C[C@H](CO)N1C[C@H](C)[C@@H](CN(C)C(=O)C2CC2)Oc2cc(C#Cc3ccncc3)ccc2S1(=O)=O | 123.4 | / | . | . | . | . | 61.6
CS(=O)(=O)Nc1ccc2c(c1)[C@H]1C[C@@H](CC(=O)NCc3cccnc3)O[C@@H](CO)[C@H]1O2 | / | . | . | / | / | / | /
C[C@H](NC(=O)C[C@H]1C=C[C@H](NC(=O)C2CC2)[C@@H](CO)O1)c1ccccc1 | / | . | . | / | / | / | /
C[C@@H]1CN([C@@H](C)CO)C(=O)Cc2cc(NC(=O)C3CC3)ccc2O[C@H]1CN(C)Cc1ccc(C(=O)O)cc1 | . | . | . | / | / | / | /
O=C(C[C@@H]1C[C@@H]2c3cc(NC(=O)C4CCC4)ccc3O[C@@H]2[C@H](CO)O1)NCc1cc(F)ccc1F | . | . | . | / | / | / | /
SMILES | T cruzi growth-1 | C diff HTS | Pf Dd2 inh | T cruzi growth-2 | T cruzi growth-3 | 3T3 cytotox | 3T3 cytotox 2
O=C(c1ccc2c(c1)OCO2)N1CCCCN2[C@@H](CO)[C@H](c3ccc(-c4ccccc4)cc3)[C@@H]2C1 | . | . | . | / | / | / | /
COc1cccc(S(=O)(=O)N(C)C[C@@H]2Oc3cc(C#CCC(C)C)ccc3S(=O)(=O)N([C@H](C)CO)C[C@@H]2C)c1 | . | . | . | / | / | / | /
O=C(C1CCC1)N1CCCCN2[C@H](C1)[C@H](c1ccc(C#CC3CCCC3)cc1)[C@@H]2CO | 103 | . | . | 108 | . | . | 104
CN(C)CC(=O)N1[C@H](C(=O)NC2CCC2)[C@@H](CO)[C@@H]2Cn3c(ccc(-c4ccccc4)c3=O)[C@@H]21 | + | . | / | . | . | . | .
CO[C@@H]1CN(C)C(=O)c2cc(NS(=O)(=O)c3cccc(F)c3)ccc2OC[C@@H](C)N(Cc2cc(F)ccc2F)C[C@@H]1C | 100 | . | . | 115 | . | . | 93
Cc1noc(C)c1NC(=O)Nc1ccc2c(c1)C(=O)N([C@H](C)CO)C[C@@H](C)[C@H](CN(C)Cc1ccc(C(F)(F)F)cc1)OCCCC[C@@H](C)O2 | . | . | . | / | / | / | /
CC(C)C#Cc1cnc2c(c1)C(=O)N([C@H](C)CO)C[C@@H](C)[C@H](CN(C)C(=O)Nc1cc(F)ccc1F)O2 | . | . | / | / | / | / | /
Cc1ccc(S(=O)(=O)Nc2ccc3c(c2)C(=O)N([C@@H](C)CO)C[C@@H](C)[C@H](CN(C)S(=O)(=O)c2ccc(Cl)cc2)OCCCC[C@@H](C)O3)cc1 | 119.9 | . | . | 101.3 | 99.9 | . | .
C[C@@H]1CN([C@H](C)CO)C(=O)c2cc(C#Cc3ccccc3)cnc2O[C@H]1CN(C)C(=O)c1ccccc1F | / | . | . | / | / | / | /
C[C@H]1CCCCO[C@H](CN(C)Cc2ccncc2)[C@@H](C)CN([C@@H](C)CO)C(=O)c2cc(NC(=O)Nc3ccc(C(F)(F)F)cc3)ccc2O1 | 99 | . | . | 100 | . | . | 83
C[C@H]1CN([C@@H](C)CO)S(=O)(=O)c2ccc(-c3ccncc3)cc2O[C@@H]1CN(C)S(=O)(=O)c1ccccc1F | / | . | . | / | / | / | /
C/C=C/c1ccc2c(c1)O[C@@H](CN(C)Cc1cncnc1)[C@@H](C)CN([C@@H](C)CO)S2(=O)=O | / | . | . | / | / | / | /
Cc1ccccc1S(=O)(=O)N1CCCCN2[C@H](CO)[C@@H](c3ccc(-c4cccc(F)c4)cc3)[C@@H]2C1 | . | . | . | / | / | / | /
CN(C)C(=O)c1ccc(-c2ccc3c(c2)[C@@H]2[C@@H](CCN2C(=O)c2ccccn2)[C@@H](CO)N3)cc1 | . | . | . | / | / | / | /
CN(C)CC(=O)Nc1ccc2c(c1)[C@H]1C[C@@H](CC(=O)NCc3cccc(F)c3)O[C@H](CO)[C@H]1O2 | . | . | . | / | / | / | /
N#C[C@H]1[C@@H](c2ccc(-c3cccnc3)cc2)[C@@H](CO)N1C(=O)Nc1ccc(F)cc1 | 105 | . | . | 108 | . | . | .
